Results: the OligoGym collection

Each sequence was assayed against COG2 (assay: pooled miR-30 sensor sort-seq; sequence = guide strand). Conditions: shRNA.
Note: reference of the scale not given here.

Row | Sequence | sensor-assay potency score (higher = more potent)
1 | TTCTGTGGCAATTCTCTCCAAA | -0.386
2 | TTGACAAACACAGAGTATCGTG | -0.356
3 | TAATCTCTTTACACTAGCCTGT | -0.36
4 | ATCGACATCGAAATCTTCCTTC | 0.744
5 | TCATCTGACCAACACCTCCTAA | -1.05
6 | TTGTTTGAGCTTATCCTTGTGT | 0.0501
7 | TTGAACAGCATGAAACTGTAAC | -0.748
8 | TTTCTCATGAAATGCATCGGGA | -0.465

The sequences below were run against COL16A1 in the same assay as above. Conditions: shRNA.

Row | Sequence | sensor-assay potency score (higher = more potent)
9 | TTAATGATCTCTTGTCTGATGA | -0.576
10 | AAGTGTGACATTGCTGTCCCGG | -0.502
11 | TTGTCTGATGAACCTCTTGATT | -1.11
12 | TTCTCTGCCAATCTGACCAGGG | -0.174
13 | TTTCTTCAGCAGTAGTGTCAGC | -0.871
14 | TTCCAATTTGAGTCCTTCCTGC | 0.311
15 | TGGTTTGCCACAGTCACCCTTA | -0.19
16 | TTTAATGATCTCTTGTCTGATG | -0.368
17 | TCTTGTCTGATGAACCTCTTGA | 0.162
18 | TGTAGTAAGCCATTCTCTCATC | -0.613
19 | ATCTCTTGTCTGATGAACCTCT | -0.329
20 | TTGAACTCCTGGTAGACCGGGT | 0.285
21 | TTGCGGATCTTCTTGATGGCAG | -0.676
22 | TTGGTAAGGATCCCAGTTCTGC | -0.831
23 | ATGCAGGACACAAAGTCGCCAT | -0.876
24 | ATTTTAATGATCTCTTGTCTGA | -0.577
25 | TTGACTTCCAGGGATATCTGTG | -0.154
26 | TCGAACACAGTCATTGCCCCGT | -0.664
27 | TGAACCTCTTGATTTCATCATA | -1.14
28 | TTTTAATGATCTCTTGTCTGAT | -0.328
29 | TAGACCTTGCCTTCAGACTGTG | 0.244
30 | TTGAAGGCCAGGCAATCCGGGG | -1.21
31 | TTGAAACAGATACCACGTCTTC | -0.641

The sequences below were run against COL20A1 in the same assay as above. Conditions: shRNA.

Row | Sequence | sensor-assay potency score (higher = more potent)
32 | TATCTGAACTTGGAAATGCTAC | -0.775
33 | TCTTCCTGAGCTTTTCTCCTGG | -0.053
34 | TAGACAAGCACGCCAGACGGGG | -1.06
35 | TCAATCACAAACTCCCTCCGAG | 0.439
36 | TAGACGTCACTGACCCGTCTTG | -0.759
37 | TTGAAGAGCGTGAAGGTCGGGG | 0.169
38 | TTGGTGTGAAGGCAACTTGGGG | -0.796
39 | TCGAACTTTGACACGTGTGAGG | -1.19
40 | AGCAGTGTGCACATCGTCCTGG | -0.7
